{"source": "PubChem BioAssay AID902", "about": "(National Center for Advancing Translational Sciences (NCATS), 2007)", "note": "Screen size: about 130,000 compounds; about 1,900 (1.5%) were called active. Another 5% or so got no clear call; they are omitted. The list comes from a sample in which actives are over-represented; it also holds similar structures and randomly drawn compounds. Unmarked numbers belong to inactive results. Calls come from the whole dose curve; as a rule, active = well fitted cell-killing curve with a large enough effect; inconclusive = small, poorly fitted or top-dose-only effect; inactive = no such curve, though single readings can be large or run the other way. % is set by controls: 0 for no effect and ±100 for the full control effect; potency is the fitted concentration of half-maximal effect."}
{"assay": "qHTS Screen for Compounds that Selectively Target Cancer Cells with p53 Mutations: Cytotoxicity of p53ts Cells at the Nonpermissive Temperature; note: nearly all actives have a fitted effect of over 55% in size", "details": "H1299-p53A138V viability at 39C, ATP luminescence, 24 h; series mostly up to 46.1 µM; activity change, negative = cell killing: at the top concentration", "from_the_text": "NIH Chemical Genomics Center [NCGC] NIH Molecular Libraries Screening Centers Network [MLSCN] MLSCN Grant: 1 X01 MH079844-01 Assay Submitter (PI): Dr. SUN, YI, University of Michigan NCGC Assay Overview: Synthetic Lethal Screen for Compounds to Kill Cancer Cells with p53 Mutation. Tumor suppressor gene p53 serves as a major cellular barrier against tumorigenesis. […] The goal of this screening is to identify small molecule probes that selectively kill cancer cells with mutations in p53. This screening was carried out using two lines of H1299 lung cancer cells. The H1299-p53 A138V line express a temperature sensitive p53 mutant (p53ts) in which the mutant p53 protein (A138V) is in the mutant confirmation when grown at 39C (the nonpermissive temperature) and in the wild type conformation when grown at 32C (the permissive temperature). A H1299-neo line (p53 null) grown at both 39C and 32C were used as counter-screens to filter out false positive associated with temperature shifting. The small molecular compounds that selectively target mutant p53-containing cancer cells were selected as candidate probes for further study. A cytotoxicity assay based on the measurement of ATP contents in cells was used in this screen. Concentration-responses of all the compounds in the library collection were determined in qHTS using the cell lines and temperature conditions as above.\nNCGC Assay Protocol Summary: Both the H1299-p53A138V and H1299-neo cell lines were provided by Dr.Yi Sun, a PI at the University Michigan. The cells were maintained and cultured at 37C. The resuspended frozen cells were used to plate the cells in the 1536-well assay plates at a density of 600 cells per well in 5 ul medium. The assay plates with the cells were incubated at 37C for 16 to 30 hours before the experiments. The library compounds in DMSO solution were added to the cells in assay plates and incubated 24 hours at 39C (for mutant p53 conformation) or 32C (for normal p53 conformation as control). An ATP_lite assay kit (PerkinElmer) was used to determine the cell viability. Tomaxifen (100uM) was used as the positive control for cell killing. Data were normalized to the controls for basal activity (DMSO only) and 100% killing (100uM tamoxifen). AC50 values were determined from concentration-response data modeled with the standard Hill equation. P53 assay protocol: 1. Reagent; 5 uL H1299-p53A138V or H1299-neo cell cells/well 2. Time; overnight; 37C incubation 3. Compounds; 23 nL; 5.9 nM to 46 uM 4. Controls; 23 nL; Tamoxifen 100 uM 5. Time; 24 hr; 39C incubation 6. Reagent; 3 uL; ATP_Lite reagent 7. Time; 20 min; Room Temperature 8. Detection; Luminescence; Viewlux plate reader Keywords: p53, synthetic lethal, cancer, cell viability, cytotoxicity, H1299 cell line, luminescence, MLSMR, MLSCN, NIH Roadmap, qHTS, NCGC", "units": {"activity change, negative = cell killing": "%"}}
{"smiles": "CCc1cnc2c(c1SCC(=O)c1ccccc1)c(=O)n(C)c(=O)n2C", "activity change, negative = cell killing": 23.2}
{"smiles": "CCC(C)NC(=O)Cn1c(=O)n(-c2ccc(Cl)cc2)c(=O)c2c3c(sc21)CCCC3", "note": "(configuration not stated)", "activity change, negative = cell killing": -4.46}
{"smiles": "Cc1ccnc(NC(=O)c2ccc(NC(=O)c3ccco3)cc2)c1", "activity change, negative = cell killing": -22.8}
{"smiles": "O=C(COc1ccccc1F)Nc1ccc(C(=O)OCc2cc(=O)n3nc(C4CC4)sc3n2)cc1", "activity change, negative = cell killing": -13.1}
{"smiles": "O=C(c1cccc(C(=O)N2CCc3ccccc32)n1)N1CCc2ccccc21", "activity change, negative = cell killing": 1.43}
{"smiles": "COc1ccccc1CNc1ncnc2ccc(-c3ccc4c(c3)OCO4)cc12", "activity change, negative = cell killing": -3.34}
{"smiles": "CCOc1ccc(/C(O)=C2/C(=O)C(=O)N(Cc3cccnc3)C2c2ccc(N(C)C)cc2)c(C)c1", "note": "(configuration not stated)", "activity change, negative = cell killing": -14.2}
{"smiles": "Cc1sc(C2C(C#N)=C(N)N(c3cccc(Cl)c3)C3=C2C(=O)CCC3)cc1CN1CCOCC1", "note": "(configuration not stated)", "activity change, negative = cell killing": 7.17}
{"smiles": "COc1ccc2nc(Nc3nc4cc5c(cc4s3)OCCO5)sc2c1", "activity change, negative = cell killing": -17.6}
{"smiles": "NC(=O)c1ccccc1NC(=O)c1ccccc1F", "activity change, negative = cell killing": 5.04}
{"smiles": "Cc1ccc(O)c(NC(=O)c2cc(-c3ccc(F)cc3)no2)c1", "activity change, negative = cell killing": -18.6}
{"smiles": "O=C(CC(c1cccs1)N1Cc2ccccc2C1=O)Nc1ccc(F)c(F)c1", "note": "(configuration not stated)", "activity change, negative = cell killing": 23.9}
{"smiles": "COc1ccc(CCN2C(=O)c3oc4cc(C)cc(C)c4c(=O)c3C2c2ccccc2F)cc1OC", "note": "(configuration not stated)", "activity change, negative = cell killing": -6.84}
{"smiles": "O=C(Nc1c2c(nc3ccccc13)CCCC2)c1ccccc1Br", "activity change, negative = cell killing": -2.5}
{"smiles": "Cc1ccn2c(Nc3ccc4c(c3)OCCO4)c(-c3ccc(C)s3)nc2c1", "Potency": "12.6 µM (active)"}
{"smiles": "COc1ccc(Cl)cc1NC(=O)CCC(=O)c1ccc(C)cc1", "activity change, negative = cell killing": 6.28}
{"smiles": "COc1ccc(CNC(=O)c2ccc3c(c2)nc2n3CCOC2)c(OC)c1", "activity change, negative = cell killing": -4.85}
{"smiles": "COc1ccccc1C(=O)Nc1c(C(=O)Nc2ccc(C)cc2)oc2ccccc12", "activity change, negative = cell killing": 12.9}
{"smiles": "COc1ccc(NC(=O)CN2CCCN(Cc3ccccc3)S2(=O)=O)cc1", "activity change, negative = cell killing": -4.26}
{"smiles": "Cc1ccc(Cl)cc1NC(=O)C1CCCN(c2cnccn2)C1", "note": "(configuration not stated)", "activity change, negative = cell killing": -7.25}
{"smiles": "CCCc1nn2c(=O)cc(COC(=O)c3ccc(NC(=O)COc4ccc(F)cc4)cc3)nc2s1", "activity change, negative = cell killing": 11.1}
{"smiles": "Cc1nn2c(=O)cc(COC(=O)c3ccccc3NC(=O)COc3ccccc3C)nc2s1", "activity change, negative = cell killing": -9.66}
{"smiles": "COc1ccc(C)cc1NC(=O)CCc1c(C)nn(-c2ccc(N3CCOCC3)nn2)c1C", "activity change, negative = cell killing": -14.8}
{"smiles": "CC(C)(C)c1csc(NC2=NS(=O)(=O)c3ccccc32)n1", "Potency": "12.6 µM (active)"}
{"smiles": "Cc1ccc(NC(=O)c2ccc3[nH]c(C)cc(=O)c3c2)c(C)c1", "activity change, negative = cell killing": 10.7}
{"smiles": "CCS(=O)(=O)N1CCc2cc(C(=O)NCc3ccc(C)cc3)ccc21", "activity change, negative = cell killing": -3.8}
{"smiles": "CCN(C(=O)Cn1c(=O)nc(-c2ccccc2)c2cc(Cl)ccc21)c1cccc(C)c1", "Potency": "15.8 µM (active)"}
{"smiles": "CCOc1ccc(NC(=O)Cn2c(=O)n(CCCC(=O)NCc3ccc4c(c3)OCO4)c(=O)c3ccccc32)cc1", "activity change, negative = cell killing": 2.75}
{"smiles": "CCCCS(=O)(=O)c1oc(-c2cccs2)nc1S(=O)(=O)c1ccccc1", "Potency": "3.16 µM (active)"}
{"smiles": "Cc1ccc(O)c(NC(=O)CCS(=O)(=O)c2nc(-c3ccc4c(c3)OCO4)cc(C(F)(F)F)n2)c1", "Potency": "3.16 µM (active)"}
{"smiles": "CCCN(CCC)C(=O)Cn1c(=O)n(-c2ccc(Cl)cc2)c(=O)c2c3c(sc21)CCCCC3", "activity change, negative = cell killing": -16.4}
{"smiles": "CCOc1ccc(Nc2c(S(=O)(=O)c3ccccc3)cnc3ccccc23)cc1", "activity change, negative = cell killing": -6.31}
{"smiles": "CCN(c1ncnc2c1cnn2-c1ccc(C)cc1)C1CCCCC1", "Potency": "20 µM (active)"}
{"smiles": "CC1(C)CC(=O)c2cc(OCC(=O)NCC3CCCO3)ccc2O1", "note": "(configuration not stated)", "activity change, negative = cell killing": -4.39}
{"smiles": "CCOc1ccc(NC(=O)c2c(NC(=O)Cc3ccccc3)sc3c2CCCCC3)cc1", "Potency": "10 µM (active)"}
{"smiles": "Cn1c(=O)n(Cc2c(F)cccc2Cl)c(=O)c2c1nc1n2CCN1c1ccc(F)cc1", "activity change, negative = cell killing": -11.7}
{"smiles": "Cc1ccc(N(CC(=O)NCc2ccc(Cl)cc2)S(=O)(=O)N(C)C)cc1", "activity change, negative = cell killing": -7.17}
{"smiles": "c1ccc(CNc2ncnc3[nH]ncc23)cc1", "activity change, negative = cell killing": 29.4}
{"smiles": "O=C(Nc1cccnc1)c1noc2c1CCCCC2", "Potency": "12.6 µM (active)"}
{"smiles": "CN1CCCC1CCO[C@@](C)(c1ccccc1)c1ccc(Cl)cc1", "note": "(some centres not stated)", "activity change, negative = cell killing": -25.6}
{"smiles": "Cc1c(C(=O)NCc2ccccc2Br)oc2ccc3c(c12)C(=O)CC(C)(C)O3", "Potency": "15.8 µM (active)"}
{"smiles": "CCn1cc2nc(SCc3ccccc3Cl)n(CCc3ccccc3)c(=O)c2n1", "activity change, negative = cell killing": -22}
{"smiles": "O=C(/C=C/c1ccccc1)N1CCN(Cc2cc(=O)n3nc(-c4ccccc4F)sc3n2)CC1", "activity change, negative = cell killing": -9.93}
{"smiles": "CN(C(=O)c1ccc2c(c1)N(Cc1cccc(Cl)c1)C(=O)c1ccccc1S2=O)C1CCCCC1", "note": "(configuration not stated)", "activity change, negative = cell killing": 15.2}
{"smiles": "COC(=O)Cc1cc(=O)n(-c2nc3ccccc3s2)[nH]1", "activity change, negative = cell killing": -2.65}
{"smiles": "COc1ccc(CCN(C)CCN2C(=O)c3ccccc3C2=O)cc1OC", "activity change, negative = cell killing": 8.82}
{"smiles": "Cc1cc(/C=N/n2cnnc2)c(C)n1-c1cccc(C(=O)O)c1", "activity change, negative = cell killing": 7.88}
{"smiles": "Cc1ccc2c(=O)c(C(=O)c3cccc(Cl)c3)cn(CC(=O)NCc3ccccc3)c2n1", "activity change, negative = cell killing": 23.8}
{"smiles": "COc1ccccc1-c1cc(C(F)(F)F)nc(S(=O)(=O)CCCC(=O)Nc2ccc(F)cc2F)n1", "activity change, negative = cell killing": -100}
{"smiles": "COc1ccc(C2C(C#N)=C(N)Oc3n[nH]c(C)c32)cc1CN1CCN(c2ccc(F)cc2)CC1", "note": "(configuration not stated)", "activity change, negative = cell killing": 69.5}
{"smiles": "CC(C)c1ccc(NC(=O)c2ccc(Cn3nc(N4CCN(c5ccccc5)CC4)ccc3=O)o2)cc1", "activity change, negative = cell killing": -9.62}
{"smiles": "Cc1csc(-c2nc3ccccc3n2C)n1", "Potency": "25.1 µM (active)"}
